Source: PubChem BioAssay AID686978 (National Center for Advancing Translational Sciences (NCATS), 2013)
Hit rate of the full screen: of about 420,000 compounds, about 64,000 (15%) were called active. Not shown: some 27% with an inconclusive outcome. The call rests on the fitted dose curve; in most records, active means well fitted inhibition curve with a large enough effect; inconclusive means small, poorly fitted or top-dose-only effect; inactive means flat fitted curve, though single readings scatter. The list is a sample of the results.

assay: qHTS for Inhibitors of human tyrosyl-DNA phosphodiesterase 1 (TDP1): qHTS in cells in absence of CPT; conditions: DT40 Tdp1-/- hTDP1 cells, no CPT, ATP luminescence, 48 h; activity change, negative = growth inhibition: at 46.2 µM (top of the series); further: nearly all actives have a fitted effect of over 55% in size
Method in brief: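 Seeded 400 DT40-hTDP1 cells/well (vehicle DMSO, no 20 nM CPT); pinned compounds; ≥48 hr at 37 °C; CellTiter-Glo luminescence as viability measure.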
On the % scale 0 is the no-effect control and ±100 the full control effect; potency means the concentration at half of the fitted maximal effect.

Row | Compound | activity change, negative = growth inhibition | Potency
1 | Cc1nn(Cc2ccccc2)c(C)c1C(=O)NCCCN1CCCC1=O | 20% (inactive) | 
2 | Cn1cccc1C(=O)N1CCC2(CC1)CN(c1cccc(-c3ccccc3)c1)C2 |  | 16.4 µM (active)
3 | CCCN(CCC)CCCNC(=O)Cn1cc2c(n1)-c1c(oc(C(=O)N3CCCC3)c1C)CC2 | -14.5% (inactive) | 
4 | CC(=NC1CCN(Cc2ccccc2)CC1)c1c(O)[nH]c(=O)[nH]c1=O | 2.49% (inactive) | 
5 | C/C(=N\NC(N)=S)c1ccncc1 | 10.4% (inactive) | 
6 | O=C(C1=C[C@H](c2ccc(C(F)(F)F)cc2)C[C@H](OCc2ccc(CO)cc2)O1)N1CCN(Cc2ccccc2)CC1 |  | 13 µM (active)
7 | CCOc1ncccc1C(=O)Nc1ccc(S(=O)(=O)Nc2nc(C)cc(C)n2)cc1 | -3.56% (inactive) | 
8 | CCOc1cc(C2C(C(=O)OC)=CN(C3CCCC3)C=C2C(=O)OC)cc(Br)c1O | -11.2% (inactive) | 
9 | Cc1cc(=O)oc2cc(NC(=O)C(C)Oc3ccccc3)ccc12 (stereo not drawn) | -22.7% (inactive) | 
10 | COc1ccc(C(=O)COC(=O)c2c(C)noc2C)cc1Cl | -23.2% (inactive) | 
11 | COC(=O)c1ccc2nc(-c3ccc(OC)c(OC)c3)c(Cc3ccccc3)n2c1 |  | 20.6 µM (active)
12 | Cc1onc(-c2ccccc2Cl)c1C(=O)OCc1nnc(-c2ccccc2)o1 |  | 23.1 µM (active)
13 | CCOc1ccc2ccccc2c1/C=N/NC(=O)c1c(C)cc(C)[nH]c1=O | -10.3% (inactive) | 
14 | CCN(CC)S(=O)(=O)c1ccc2c(c1)N(CC(=O)NCc1ccccc1)C(=O)CS2 | -10.2% (inactive) | 
15 | CN(C)/C=C(\C#N)C(=O)c1cccnc1Oc1cccc(F)c1 | -13.7% (inactive) | 
16 | Cc1nn(-c2ccccc2)c(Cl)c1/C=C/C(=O)c1ccc(O)cc1 |  | 16.4 µM (active)
17 | Cc1noc(C)c1C(=O)N1CCOCC1 | -9.18% (inactive) | 
18 | O=C(O)c1ccc(-n2nc(-c3ccccc3)c3ccccc3c2=O)cc1 | -23.9% (inactive) | 
19 | O=C(CSc1nnc(CNC(=O)c2ccccc2)n1-c1ccc(F)cc1)Nc1ccccc1F | -10.5% (inactive) | 
20 | COc1cc(C)c(CN2CCc3nnc(C(C)NC(=O)c4cccnc4)n3CC2)cc1C (stereo not drawn) | -1.75% (inactive) | 
21 | CCOc1ccc(NS(=O)(=O)c2ccc(OCC(=O)NCCCOC)cc2)cc1 | -13% (inactive) | 
22 | O=C(Nc1ccc(F)cc1)C1CCCN(S(=O)(=O)c2ccc(-n3cnnn3)cc2)C1 (stereo not drawn) | 3.32% (inactive) | 
23 | CN(C)S(=O)(=O)c1ccc(NC(=O)COC(=O)c2n[nH]c3ccccc23)cc1 |  | 13 µM (active)
24 | COc1ccccc1-n1c(SCC(=O)O)nc2sc3c(c2c1=O)CCC3 | 13.9% (inactive) | 
25 | O=C(COC(=O)c1cc([N+](=O)[O-])ccc1NCc1ccccc1)NC1CCCCC1 | -26.8% (inactive) | 

Row | Compound | activity change, negative = growth inhibition | Potency
26 | O=C(Nc1cccc(Br)c1)c1ccc2snnc2c1 | -20.1% (inactive) | 
27 | COc1ccc(-c2nc(N)sc2C2(O)C(=O)Nc3c(Br)cc(F)cc32)cc1OC (stereo not drawn) | -1.91% (inactive) | 
28 | Cc1ccc(NC(=O)c2ccco2)cc1 | -4.11% (inactive) | 
29 | Cc1cccc(C)c1OCCN1CCOCC1 | -24.1% (inactive) | 
30 | COc1ccccc1NS(=O)(=O)N(C)C | -6.71% (inactive) | 
31 | COc1ccc2oc(=N)c(C(=O)Nc3ccc(Br)cc3)cc2c1 | -11.4% (inactive) | 
32 | CCCc1[nH]nc2c1C(c1ccc(Br)s1)C(C#N)=C(N)O2 (stereo not drawn) |  | 7.31 µM (active)
33 | CCOC(=O)CSc1nnc(CNc2ccc(F)cc2)o1 | -5.09% (inactive) | 
34 | CCOC(=O)C(C)n1cnc2c(nnn2-c2cccc(OC)c2)c1=O (stereo not drawn) | 2.83% (inactive) | 
35 | CC(C)CNC(=O)C(=O)NCc1ccccc1 | 0.828% (inactive) | 
36 | CC(=O)N1CCC2(CCCN(Cc3ccc(C#N)cc3)C2)CC1 | 0.656% (inactive) | 
37 | O=C(N/N=C/c1ccc([N+](=O)[O-])cc1)C(=O)N1CCCC1 | -23.1% (inactive) | 
38 | COc1ccc(CNS(=O)(=O)c2cc(-c3cc(C)no3)ccc2C(C)C)cc1 |  | 0.731 µM (active)
39 | COc1ccc(C(CNC(=O)CSc2ccccc2)N2CCOCC2)cc1 (stereo not drawn) | -26.7% (inactive) | 
40 | COc1ccc(C2c3c(C)nn(-c4ccccc4)c3NC(=O)N2c2ccccc2)cc1 (stereo not drawn) | -26.9% (inactive) | 
41 | CCOc1ccc2[nH]c3nc(SCC(=O)NC4CCCC4)nnc3c2c1 |  | 6.51 µM (active)
42 | CC(=O)Nc1ccc(SCC(=O)NC(=O)c2ccc(Cl)cc2)cc1 | -7.14% (inactive) | 
43 | Cc1nn(Cc2ccccc2)c(C)c1CNC(=O)c1ccc(F)c(S(=O)(=O)N2CCOCC2)c1 | -29.9% (inactive) | 
44 | O=C(N/N=C/c1cccnc1)c1ccc(NC(=O)c2ccc(F)cc2)cc1 | -26.4% (inactive) | 
45 | COc1ccc(C(=O)N2CCCCC2c2cc(C(=O)Nc3ccc(F)c(Cl)c3)no2)cc1 (stereo not drawn) |  | 23.1 µM (active)
46 | CC(=O)c1cccc(NC(=O)[C@@H](NC(N)=O)C(C)C)c1 | 17.4% (inactive) | 
47 | O=S(N1CCCCCC1)C12CC3CC(CC(C3)C1)C2 (stereo not drawn) | -28.1% (inactive) | 
48 | O=C(CCC(=O)N/N=C/c1ccc(Br)o1)N/N=C/c1ccc(Br)o1 | 1.16% (inactive) | 
49 | CC1CCN(C2=NC(=O)/C(=C/c3cn[nH]c3-c3ccccc3)S2)CC1 |  | 14.6 µM (active)
50 | COC(=O)c1ccc(Nc2ncnc3sccc23)cc1 | -1.98% (inactive) | 

Row | Compound | activity change, negative = growth inhibition | Potency
51 | O=C(/C=C/Nc1ccccc1)c1cnc(-c2ccccc2)s1 | -12% (inactive) | 
52 | Cc1ccc(/C=N\n2c(-c3ccccc3)n[nH]c2=S)s1 | -20.4% (inactive) | 
53 | Clc1ccc(-c2nnc(-c3ccccc3)nc2N2CCSCC2)cc1 |  | 14.6 µM (active)
54 | CSc1ncnc2c1ncn2CCCNCC(C)c1ccccc1 (stereo not drawn) | -10.2% (inactive) | 
55 | Cc1ccc(-c2ccnc(-n3ncc(C(=O)N(C)Cc4cccc5ncccc45)c3C3CC3)n2)o1 | -13.8% (inactive) | 
56 | CCOC(=O)Cc1csc(NC(=O)C(C)(C)C)n1 | -20.3% (inactive) | 
57 | CCCCc1ccc(S(=O)(=O)NC(=O)C2(C)CCN2C(=O)c2c(C)noc2C)cc1 (stereo not drawn) | -11.2% (inactive) | 
58 | Cc1cc(=O)n2c3c(cccc13)CCC2 | -12% (inactive) | 
59 | C=CCn1c(CCNC(=O)c2cccs2)n[nH]c1=S | -7.36% (inactive) | 
60 | Cc1cccc(N2CCN(C(=O)CCSCc3ccccc3F)CC2)c1C |  | 20.6 µM (active)
61 | O=C(/C=C/c1ccco1)NC(=S)N1CCCCC1 | -10.6% (inactive) | 
62 | CN1CCC(OC(=O)COc2ccc(Cl)cc2Cl)CC1 | 0.589% (inactive) | 
63 | COc1ccccc1NC(=O)C1=C(C)NC(=O)NC1c1ccc(C)s1 (stereo not drawn) | -13.6% (inactive) | 
64 | CCOc1nc(NCCN2CCOCC2)nc(Nc2ccc(C)cc2)n1 | -0.278% (inactive) | 
65 | COCC(=O)N1CCCC(C(=O)c2ccc(C(F)(F)F)cc2)C1 (stereo not drawn) | 4.79% (inactive) | 
66 | CCOc1ccc(C(CC(=O)O)NC(=O)C23CC4CC(CC(C4)C2)C3)cc1OC (stereo not drawn) | -12.7% (inactive) | 
67 | O=C(Nc1ccc(S(=O)(=O)Nc2nccs2)cc1)c1cc(=O)[nH]c2ccccc12 | 13.3% (inactive) | 
68 | O=C(NCC(c1ccco1)N1CCc2ccccc21)c1cccc(F)c1 (stereo not drawn) |  | 11.6 µM (active)
69 | O=C(CSc1ccccc1)Nc1nnc(/C=C/c2ccccc2)s1 | -20.1% (inactive) | 
70 | Cc1nn(C(C)C(=O)N2CCOCC2)c(=O)c2nn(-c3ccccc3)c(C)c12 (stereo not drawn) | 10.9% (inactive) | 
71 | Cc1[nH]c2ccccc2c1C(=O)C(=O)N(C)c1ccccc1 | -24.6% (inactive) | 
72 | Cc1cc(C)nc(NC(=O)/C=C/c2ccc(Cl)cc2)n1 | -8.03% (inactive) | 
73 | O=C(Nc1nn(Cc2ccccc2F)cc1Br)c1cccs1 | -22.2% (inactive) | 
74 | CCOC(=O)c1cc2n(c1N)-c1ccccc1C2=O | -18.9% (inactive) | 
75 | O=C(CCC(=O)Nc1ccccc1)N/N=C/c1ccccc1F | 0.37% (inactive) | 

Row | Compound | activity change, negative = growth inhibition | Potency
76 | COc1ccc(OC)c(-n2cc3c(=O)n(C)c(=O)n(C)c3c2)c1 |  | 14.6 µM (active)
77 | C=CCn1c(CCNC(=O)c2ccccc2F)nnc1SCC(=O)Nc1ccc(OC)cc1 | -22.4% (inactive) | 
78 | COC(=O)c1ccc(C)c(NC(=O)Cn2c(C)csc2=O)c1 | 23.5% (inactive) | 
79 | Cc1ccc2c(=O)c(C(=O)c3cccc(Cl)c3)cn(CC(=O)NCc3ccccc3)c2n1 | -26.2% (inactive) | 
80 | CCSC1=NCCN1S(=O)(=O)c1ccc(F)cc1 | -3.64% (inactive) | 
81 | O=C(Nc1ccccc1Cl)N1CCC(CN2CCCCC2)CC1 | -15.7% (inactive) | 
82 | CCOC(=O)c1cccc(NC(=O)CCn2nnc3ccccc32)c1 | -14.5% (inactive) | 
83 | C/C(=N\Nc1ccc(Cl)nn1)c1ccccc1O |  | 0.58 µM (active)
84 | CC(=O)c1cccc(NC(=O)C2CCCN2S(=O)(=O)c2cccc3nsnc23)c1 (stereo not drawn) | -1.49% (inactive) | 
85 | NS(=O)(=O)c1ccc(CCNC(=O)COC(=O)COc2cccc(C(F)(F)F)c2)cc1 | 5.08% (inactive) | 
86 | Cc1ccc(/C=C/C(=O)OCC(=O)Nc2cccnc2Cl)cc1 | 6.96% (inactive) | 
87 | O=C(N/N=C/c1ccoc1)c1ccc(Cl)cc1Cl | 13.7% (inactive) | 
88 | CN=C(c1ccccc1)c1c(C)cccc1C | -12.2% (inactive) | 
89 | CC(=O)c1c(N2CCN(c3ccc(F)cc3)CC2)nc(=S)n(-c2ccccc2)c1C |  | 20.6 µM (active)
90 | CCCCn1c(N)c(N(CCC(C)C)C(=O)c2ccc(COc3ccccc3)o2)c(=O)[nH]c1=O | -8.96% (inactive) | 
91 | C=CCN(CC=C)S(=O)(=O)c1ccc(C(=O)Nc2sc3c(c2C(N)=O)CCCCC3)cc1 |  | 13 µM (active)
92 | Cc1c(Cl)cccc1NC(=S)NCc1ccc2c(c1)OCO2 | -27.6% (inactive) | 
93 | O=C1CSc2ccc(C(=O)NCc3ccccn3)cc2N1 | 5.72% (inactive) | 
94 | COc1cccc(Cn2c(=O)c(-c3cc(F)cc(F)c3)nc3cnc(OC)nc32)c1 |  | 0.116 µM (active)
95 | CCc1ccc2nc3sc(C(=O)Nc4nnc(CC)s4)c(N)c3cc2c1 |  | 18.4 µM (active)
96 | Cc1ccc(CNC(=O)CC(NC(=O)c2ccccc2)c2ccccc2)cc1 (stereo not drawn) | 11.7% (inactive) | 
97 | COc1ccccc1CNC(=O)CN1CCC(n2cnc3cc(F)ccc32)CC1 | -29.6% (inactive) | 
98 | CC(C)Oc1ccc(CCC(=O)NNC(=S)NCc2ccccc2)cc1 | 16.7% (inactive) | 
